# Measured values published in PubChem BioAssay (NCATS).
# Inconclusive results are not listed. Where a call stands in place of a potency, no number is given. A number with no mark means an inactive call. Calls of active or inactive are those of the source. The call rests on the fitted dose curve; in most records, active means well fitted inhibition curve with a large enough effect; inconclusive means small, poorly fitted or top-dose-only effect; inactive means flat fitted curve, though single readings scatter.
# System: CRL-7250
# Assay: qHTS assay to identify novel small-molecules to repurpose for Merkel cell carcinoma treatment (AID 1296009); further: nearly all actives have a fitted effect of over 60% in size
# Details: MCC and control cell lines, CellTiter-Glo viability, 72 h; series mostly up to 92 µM
# Method in brief: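 Luminescence from CellTiter-Glo, read 10 min after addition at room temperature, reported viability following a 72 hr, 37 degree celsius treatment with NPC or MIPE compounds in titration; values normalized to plate controls.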
Molecule,Potency,outcome
CC1OC(OC2CCC3(C)C(CCC4(C)C3CC=C3C5CC(C)(C)CCC5(C(=O)OC5OC(CO)C(O)C(O)C5O)CCC34C(=O)O)C2(C)C)C(O)C(O)C1O (stereo not given),inactive,–
COC(=O)C1=CO[C@@H](O[C@@H]2O[C@H](CO)[C@@H](O)[C@H](O)[C@H]2O)[C@H]2[C@@H]1[C@H](O)C[C@]2(C)O,inactive,–
C[C@@H](CC[C@@H]1[C@@]2(C)CCCC(C)(C)C2CC[C@@]1(C)O)CC(=O)O (stereo not given in full),inactive,–
H-DPPDPDRFYGMM-NH2,inactive,–
C[C@@H]1C(=O)OC[C@H]2C(C(=O)O)=C[C@@H]3CC(C)(C)C[C@]312,inactive,–
CC(=O)OC/C(=C/C(=O)O)CC[C@@H]1C(C)=CC(=O)[C@@H]2C(C)(C)CCC[C@@]12C,inactive,–
C=C[C@H]1C(O[C@@H]2O[C@H](CO)[C@@H](O)[C@H](O)[C@H]2O)OC=C2C(=O)N3CCc4c([nH]c5ccccc45)[C@H]3C[C@H]21 (stereo not given in full),inactive,–
CC(=O)OC1(C)CC(O)C2(O)C=COC(OC3OC(CO)C(O)C(O)C3O)C12 (stereo not given),inactive,–
COc1cc(C)c(C(=O)O[C@@H]2[C@H](O)[C@@H](CO)O[C@H]2n2ccc(=O)[nH]c2=O)c(OC)c1,inactive,–
C[C@@H]1CC[C@]2(C)C(C[C@@H](O)[C@H](O)[C@]23CO3)[C@@]1(C)CCc1ccoc1 (stereo not given in full),inactive,–
O=C(O)CCc1cccc(O[C@@H]2O[C@H](CO)[C@@H](O)[C@H](O)[C@H]2O)c1O,inactive,–
C[C@H](C(=O)NC1CCCC1)N(C(=O)Cn1nnc(-c2ccc3c(c2)OCO3)n1)C1CCCCC1,inactive,–
O=C(/C=C/c1ccc(O)cc1)OCC1OC(O)C(OC2OC(CO)C(O)C(O)C2O)C(O)C1O (stereo not given),inactive,–
O=c1c2cccnc2n(-c2cccc([N+](=O)[O-])c2)c(=O)n1Cc1ccncc1,inactive,–
Cc1cc(CO)c(O)c(C(=O)CC2CC(=O)NC(=O)C2)c1,inactive,–
CCNC(=O)[C@@H]1CCCN1C(=O)[C@H](CCCN=C(N)N)NC(=O)[C@H](CC(C)C)NC(=O)[C@@H](C)NC(=O)[C@H](Cc1ccc(O)cc1)NC(=O)[C@H](CO)NC(=O)[C@H](Cc1c[nH]c2ccccc12)NC(=O)[C@H](Cc1cnc[nH]1)NC(=O)[C@@H]1CCC(=O)N1,inactive,–
C[C@@H]1O[C@@H](O[C@H]2[C@H](OC(=O)[C@]34CCC(C)(C)C[C@H]3C3=CCC5[C@@]6(C)C[C@@H](O)[C@@H](O[C@@H]7O[C@H](CO)[C@@H](O)[C@H](O)[C@H]7O)[C@@](C)(CO)C6[C@H](O)C[C@@]5(C)[C@]3(C)CC4)OC[C@H](O)[C@@H]2O)[C@H](O)[C@H](O[C@@H]2OC[C@](O)(CO)[C@H]2O)[C@H]1O[C@@H]1OC[C@@H](O)[C@H](O[C@H]2O[C@H](C)[C@@H](O)[C@H](O)[C@@H]2O)[C@H]1O (stereo not given in full),–,inactive [at 9.27 µM]
C=CC(=O)N1CC(N2CCN(C(=O)CNc3cc(C4CC4)c(Cl)cc3O)CC2)C1,inactive,–
Nc1ncnc2c1ncn2[C@H]1O[C@@H](C(=O)N2CCN(CC(=O)Nc3cccc4c3CNC4=O)CC2)[C@H](O)[C@@H]1O,inactive,–
O=C1C(Cl)=C(N2CCOCC2)C(=O)N1c1ccc(Cl)c(Cl)c1,inactive,–
CC1(C)C[C@H](O)C[C@@]2(C)[C@H]1[C@H](O)C=C1COC(=O)[C@@]12O,inactive,–
C[C@@H]1O[C@@H](O[C@H]2[C@H](O[C@H]3[C@H](O[C@H]4CC[C@@]5(CO)C(CC[C@]6(C)C5CC=C5C7CC(C)(C)C[C@@H](O)[C@]7(C)CC[C@]56C)C4(C)C)O[C@H](C(=O)O)[C@@H](O)[C@@H]3O)OC[C@@H](O)[C@@H]2O)[C@H](O)[C@H](O)[C@H]1O (stereo not given in full),–,inactive [at 9.27 µM]
O=C(Nc1c(-c2cccs2)nc2ccccn12)c1ccc(Cl)cc1,inactive,–
CC/C=C\CC1C(=O)C=CC1(CCCCC1CCC(=O)O1)OC(C)=O (stereo not given),inactive,–
Cn1nc(C(C)(C)C)cc1C(=O)NC(Cc1cccc(Cl)c1)C(=O)NCC#N (stereo not given),inactive,–

Molecule,Potency,outcome
COc1ccc(-c2ccc(-c3cn(C(=O)N4CCCCC4c4ccccc4)nn3)cc2)cc1 (stereo not given),inactive,–
COc1cc(C2Oc3c(OC)cc(CCCO)cc3C2CO)ccc1O[C@H]1O[C@H](C)[C@@H](O)[C@H](O)[C@@H]1O (stereo not given in full),inactive,–
C[C@@H]1O[C@@H](O[C@H]2[C@H](O)[C@@H](O)[C@H](OC[C@H]3O[C@@H](OC(=O)[C@]45CCC(C)(C)C[C@H]4C4=CCC6[C@@]7(C)C[C@@H](O)[C@H](O)[C@@](C)(CO)C7[C@H](O)C[C@@]6(C)[C@]4(C)CC5)[C@H](O)[C@@H](O)[C@@H]3O)O[C@@H]2CO)[C@H](O)[C@H](O)[C@H]1O (stereo not given in full),–,inactive [at 9.27 µM]
C[C@@H]1O[C@@H](O[C@H]2[C@H](O[C@H]3[C@H](O[C@H]4CC[C@@]5(C=O)C(CC[C@]6(C)C5CC=C5C7CC(C)(C)C[C@@H](O)[C@]7(C)CC[C@]56C)C4(C)C)O[C@H](C(=O)O)[C@@H](O)[C@@H]3O)OC[C@@H](O)[C@@H]2O)[C@H](O)[C@H](O)[C@H]1O (stereo not given in full),–,inactive [at 9.27 µM]
O=C(O[C@H]1[C@@H]2C=CO[C@@H](O[C@@H]3O[C@H](CO)[C@@H](O)[C@H](O)[C@H]3O)[C@@H]2[C@@]2(CO)O[C@@H]12)c1ccc(O)c(O)c1,inactive,–
C=C(C)[C@@H](C)[C@H]1O[C@]23C[C@]4(CO2)C(CCC2[C@@]5(C)CC[C@H](O[C@@H]6OC[C@H](O)[C@H](O[C@@H]7O[C@H](CO)[C@@H](O)[C@H](O)[C@H]7O)[C@H]6O[C@@H]6O[C@@H](CO)[C@H](O)[C@H]6O)C(C)(C)C5CC[C@]24C)C3[C@@](C)(O)[C@@H]1OC(C)=O (stereo not given in full),–,inactive [at 9.27 µM]
CCCSc1nc(NC2CC2c2ccc(F)c(F)c2)c2nnn(C3CC(OCCO)C(O)C3O)c2n1 (stereo not given),inactive,–
CO[C@@]12CC3[C@@H]([C@@H](O)[C@@H](OC(C)=O)C4[C@](C)(COC(C)=O)CCC[C@]34C)[C@@H](C)C1=CC(=O)O2 (stereo not given in full),inactive,–
COc1cc2ncnc(Nc3ccc(O)cc3)c2cc1OC,inactive,–
C/C(=C\CCC1(C)C2CC3C(C2)C31C)C(=O)O (stereo not given),inactive,–
COc1cc(Br)c(S(=O)(=O)Nc2ccc(Cl)c(O[C@@H]3CCN(C)C3)c2)cc1OC,inactive,–
CCOC(=O)[C@H](CCc1ccccc1)N[C@@H](C)C(=O)N1C2CCCCC2C[C@H]1C(=O)O (stereo not given in full),inactive,–
CC1C(O)C(O)C2C(C(=O)OCCc3ccc(O)cc3)=COC(O[C@@H]3O[C@H](CO)[C@@H](O)[C@H](O)[C@H]3O)C12 (stereo not given in full),inactive,–
CC(C)(C)C1CCN(C(=O)n2ncc(C(O)(c3ccccc3)c3ccccc3)n2)CC1,inactive,–
CC1C2=CC(=O)OC2(O)CC2C1C(O)CC1C(C)(CO)CCCC21C (stereo not given),inactive,–
CCOC(=O)CCNc1cc(N2CCc3ccccc3CC2)nc(-c2cccnc2)n1,inactive,–
CC(C)[C@](O)(c1ccc2cc(OC(F)F)c(OC(F)F)cc2c1)c1cn[nH]n1,inactive,–
CCOC(=O)c1sc(NC(=O)[C@H](C(C)C)n2c(=O)[nH]c3ccccc3c2=O)nc1C,inactive,–
C/C=C/C=C/C(O)=C1/C(=O)[C@]2(C)C3/C(=C(O)/C=C/C=C/C)C(=O)C4(C)C1[C@]1(C)O[C@@]4(O)[C@@]3(C)O[C@@]12O,inactive,–
CCc1nn(CCO)c(CC)c1Oc1cc(C#N)cc(C#N)c1,inactive,–
COc1cc(O)c2c(c1)C1(OC2=O)C(C)=CC(=O)C1O (stereo not given),inactive,–
COc1ccc(C2=CC(=O)OC2Cc2ccc(O)cc2)c(O)c1 (stereo not given),inactive,–
CCC/C=C/C(=O)O[C@H]1CC(C)(C)CC2[C@@]13[C@H](O)C[C@]1(C)[C@@]2(CCC2[C@@]4(C)CC[C@H](O[C@@H]5O[C@H](C(=O)O)[C@@H](O)[C@H](O[C@@H]6O[C@H](CO)[C@H](O)[C@H](O)[C@H]6O[C@@H]6O[C@@H](C)[C@H](O)[C@@H](O)[C@H]6O[C@@H]6OC[C@](O)(CO)[C@H]6O)[C@H]5O[C@@H]5O[C@H](CO)[C@H](O)[C@H](O)[C@H]5O)C(C)(C)C4CC[C@]21C)O[C@H]3O (stereo not given in full),–,inactive [at 9.27 µM]
O=C(O)c1ccc(OC2OC(CO)C(O)C(O)C2O)cc1 (stereo not given),inactive,–
C[C@@H]1O[C@@H](O[C@H]2[C@H](O[C@H]3CC[C@@]4(C)C(CC[C@]5(C)C4CC=C4[C@@H]6CC(C)(C)CC[C@]6(C(=O)O[C@@H]6OC[C@H](O)[C@H](O)[C@H]6O[C@@H]6O[C@@H](C)[C@H](O[C@@H]7O[C@H](CO)[C@@H](O)[C@H](O)[C@H]7O)[C@H](O)[C@H]6O)[C@H](O)C[C@]45C)C3(C)C)O[C@H](CO)[C@@H](O[C@@H]3OC[C@@H](O)[C@H](O)[C@H]3O)[C@@H]2O)[C@H](O)[C@H](O)[C@H]1O (stereo not given in full),–,inactive [at 9.27 µM]
